Source: PubChem BioAssay (National Center for Advancing Translational Sciences (NCATS))
Shown is part of a subset that was picked to be rich in hits.
KDM5B inh: Primary screen for KDM5B Histone Demethylases FDH-coupled qHTS | Potency, µM (series often up to 57.7 µM), usual class: inhibitors | Lysine-specific demethylase 5B (Homo sapiens), Q9UGL1 | KDM5B demethylase, FDH-coupled NADH fluorescence (FDH is formaldehyde dehydrogenase) | 220,000 compounds, 2.6% hits; active means well fitted inhibition curve with a large enough effect; further: 0% is about no effect; nearly all actives have a fitted effect of over 70% in size
Target sequence (Q9UGL1 whole entry, looked up): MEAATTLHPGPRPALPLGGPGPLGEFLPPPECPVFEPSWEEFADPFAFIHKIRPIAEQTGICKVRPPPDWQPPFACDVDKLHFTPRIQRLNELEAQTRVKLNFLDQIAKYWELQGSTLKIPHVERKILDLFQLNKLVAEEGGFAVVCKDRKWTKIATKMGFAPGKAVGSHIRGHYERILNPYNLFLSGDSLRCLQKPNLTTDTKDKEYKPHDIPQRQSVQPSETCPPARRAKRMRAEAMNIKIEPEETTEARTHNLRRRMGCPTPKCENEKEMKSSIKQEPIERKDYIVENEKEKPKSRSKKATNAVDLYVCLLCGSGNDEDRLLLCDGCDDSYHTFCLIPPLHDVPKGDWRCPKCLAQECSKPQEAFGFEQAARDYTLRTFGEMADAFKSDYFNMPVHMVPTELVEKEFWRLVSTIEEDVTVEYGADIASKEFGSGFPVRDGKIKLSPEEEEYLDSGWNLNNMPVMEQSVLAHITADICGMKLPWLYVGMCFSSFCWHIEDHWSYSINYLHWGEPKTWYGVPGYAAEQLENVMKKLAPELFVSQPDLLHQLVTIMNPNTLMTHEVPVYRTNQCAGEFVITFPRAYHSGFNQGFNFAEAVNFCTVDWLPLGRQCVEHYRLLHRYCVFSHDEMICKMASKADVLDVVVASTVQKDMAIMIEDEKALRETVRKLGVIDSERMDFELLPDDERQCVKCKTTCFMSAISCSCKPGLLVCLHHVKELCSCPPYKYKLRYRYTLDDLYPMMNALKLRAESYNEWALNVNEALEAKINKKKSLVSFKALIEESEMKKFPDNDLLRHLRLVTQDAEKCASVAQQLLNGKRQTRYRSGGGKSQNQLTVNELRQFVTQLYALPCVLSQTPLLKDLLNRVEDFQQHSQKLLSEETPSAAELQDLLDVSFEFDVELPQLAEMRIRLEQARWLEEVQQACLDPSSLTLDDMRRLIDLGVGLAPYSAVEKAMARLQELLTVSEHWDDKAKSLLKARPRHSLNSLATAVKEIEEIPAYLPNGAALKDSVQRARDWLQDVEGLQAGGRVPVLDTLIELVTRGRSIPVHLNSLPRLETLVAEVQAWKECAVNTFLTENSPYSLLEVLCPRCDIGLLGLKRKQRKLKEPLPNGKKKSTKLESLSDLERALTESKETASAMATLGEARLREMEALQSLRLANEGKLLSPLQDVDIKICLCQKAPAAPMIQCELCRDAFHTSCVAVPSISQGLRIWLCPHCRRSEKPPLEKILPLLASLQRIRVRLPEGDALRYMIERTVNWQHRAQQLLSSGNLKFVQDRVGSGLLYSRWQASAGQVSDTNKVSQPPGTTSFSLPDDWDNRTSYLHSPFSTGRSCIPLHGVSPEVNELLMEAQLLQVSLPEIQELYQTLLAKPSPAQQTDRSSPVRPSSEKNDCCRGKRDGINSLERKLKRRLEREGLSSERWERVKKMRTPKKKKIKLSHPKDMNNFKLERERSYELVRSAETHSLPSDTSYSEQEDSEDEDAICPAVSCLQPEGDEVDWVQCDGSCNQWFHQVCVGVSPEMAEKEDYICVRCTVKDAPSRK
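Coupled FDH/NAD⁺ fluorescence readout. KDM5BΔAP 200 nM final; compound titration, 10 min RT preincubation; substrate mix 12.5 µM H3K4me3, 25 µM 2-OG, 50 µM Fe(II), 100 µM ascorbate, 0.25 mM NAD⁺, 0.25 U/mL FDH; ΔRFU over 30 min.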
The depositor's hits bear a star; i = inactive. Potency means the concentration at half of the fitted maximal effect.

SMILES | KDM5B inh
O=C(O)c1cc(NCc2ccc(-c3ccccc3)cc2)ccc1N1CCOCC1 | i
CCN1CCN(CCNC(=O)c2cc(-c3ccc(Cl)cc3)cn2C)CC1 | i
Cc1ccc(-c2ccc(=O)n(Cc3noc(C(=O)NCc4ccco4)n3)n2)cc1C | i
CC(=O)Nc1cccc(C(C)NC(=O)Nc2cc(Cl)c(Cl)cc2Cl)c1 (stereo not given) | i
Cc1ncsc1C(=O)N1CCNc2cnc(Nc3cccc(F)c3)nc2C1 | i
CN1CC(=O)N(C2CCC2)Cc2c1ncnc2N1CCC(O)CC1 | i
O=C(c1ccc(C(F)(F)F)cc1)N1CCC2(CC1)CC(c1cccc(C(F)(F)F)c1)=NO2 | i
O=C1Nc2ccc(-c3ccsc3)cc2C(=O)N2C[C@H](O)C[C@@H]12 | i
Cc1nn(-c2ccc(C(F)(F)F)cc2)c(C)c1[C@@H]1C=C[C@@H](NC(=O)Nc2ccccc2)C1 | i
O=C(C1CCCO1)N1CCN(Cc2coc(-c3ccc(Cl)cc3)n2)CC1 (stereo not given) | i
c1cn(-c2ccc(Oc3nn[nH]n3)cc2)c(-c2cc3n(n2)CCNC3)n1 | 17.8µM*
COc1ccc(-c2onc(C)c2C(=O)NCc2cccc(OC)c2)cc1 | i
CN(c1ccccc1)c1ccc2nnc(-c3cc(C(=O)Nc4ccccn4)ccn3)n2n1 | 11.2µM*
C/C(=N\Nc1cc(C)nc(NCc2ccccc2)n1)c1ccncc1 | i
COc1cccc(CCC(=O)N2CCC3(CC2)N=C(c2ccccc2)NO3)c1 | i
O=C(c1ccccc1)N1CCC2(C1)C(=O)N(c1ccccc1)c1ccccc12 (stereo not given) | i
CC(=O)N1CCN(c2ncccc2-c2cc(-c3ccccc3)nc3c(C)noc23)CC1 | 35.5µM*
Cc1ccc(-n2ncnc2-c2cc3c(n(-c4ccc(C)cc4)c2=O)CC(C)(C)CC3=O)cc1 | i
O=c1cc(CN2CCN(c3cccc(Cl)c3)CC2)c2cc(Cl)ccc2o1 | i
O=C(Nc1cccc2c1CCCC2)c1cc(Br)cnc1Cl | i
CCc1ccc(-c2noc(CSc3nnc(C4COc5ccccc5O4)o3)n2)cc1 (stereo not given) | i
COc1ccc2c(c1)OCC(CNC(=O)c1ccc(N3CCN(C)CC3)cc1)C2 (stereo not given) | i
O=c1c2nc(N3CCC(c4ccccc4)CC3)ccc2ncn1-c1cccnc1 | 35.5µM*
O=C(c1nc(-c2cccc(C(F)(F)F)c2)c2cnccn12)N1CCCC1 | 31.6µM*
NC1CCc2nn(CC(=O)N3CCCN(c4ncccn4)CC3)c(=O)n2CC1 (stereo not given) | 28.2µM*
SMILES | KDM5B inh
COCC(=O)N1CCC2(CC1)NCCc1c2[nH]c2ccccc12 | i
COc1ccc(N2CC(C(=O)NCCNC(=O)c3c[nH]c4ccccc34)CC2=O)cc1 (stereo not given) | i
CCN1CCN(CCNC(=O)c2nnn3cc(-c4ccccc4)[nH]c(=O)c23)CC1 | 28.2µM*
COc1ccccc1-c1cn2c(n1)CO[C@@H](CNC(=O)NCc1ccccc1)C2 | i
C=CCn1c(SC/C=C/C)nc2c1c(=O)n(C)c(=O)n2C | i
Cc1nn2c(-c3ccco3)ccnc2c1-c1ccc(Br)cc1 | i
Cc1ccsc1CNC(=O)c1ccccn1 | i
Cc1cccc2c(C3CCN(S(=O)(=O)c4c(Cl)cccc4Cl)CC3)c[nH]c12 | i
c1ccc(CCCNc2ncncc2-c2nc(-c3ccccc3)no2)cc1 | 28.2µM*
O=C(NC1CC1)c1cc(-c2ccccc2)nc2ccccc12 | i
COc1ccc(-c2[nH]nc3ncc(-c4cccc(F)c4)nc23)c(C)c1 | i
CN(C(=O)c1ccc(NC(=O)C2CC2)cc1)C1CCCCC1 | i
CCC(C)(C)NC(=O)CSc1nnc(NC2CC2)s1 | i
O=C(c1ccccc1)N1CCC(N2CCNC2=O)CC1 | i
O=C(CSc1nc2cc(Cl)ccc2s1)NC1CC1 | i
CNC(=O)CCn1ncc2cc(OCc3ccccc3-c3c(Cl)cccc3OC)ccc21 | i
Cc1cc(C(=O)N2CCN(CC(=O)NC3CC3)CC2)c2ccccc2n1 | i
CC/C(=N\O)c1cccs1 | i
CCc1noc(C(C)N2CCN(c3oc(C4CC4)nc3C#N)CC2)n1 (stereo not given) | i
COc1cccc(CC(=O)N[C@@H]2CN(Cc3ccccn3)C[C@H]2CN(C)C)c1 | i
O=C(NCCc1nc(-c2cccnc2)n[nH]1)C1CCC(=O)N(C2CCCC2)C1 (stereo not given) | i
O=C(NCCc1ccc(Cl)cc1)c1nc(-c2ccc(F)cc2)c2cnccn12 | 31.6µM*
CC(C)NC(=O)C1c2ccccc2C(=O)N(C2CCCC2)C12CCCC2 (stereo not given) | i
CC(C)(C)OC(=O)NC(C)(C)C(=O)NCC(O)c1ccccc1 (stereo not given) | i
O=C(NC1CCCC1)NC1CCN(c2nc3ncccc3o2)CC1 | 35.5µM*
SMILES | KDM5B inh
CCn1ccc(C(=O)N2CCC3(CC2)c2[nH]c4ccccc4c2CCN3C)n1 | 28.2µM*
Cc1cccc(NC(=O)Cc2c[nH]c3ccccc23)c1C | i
O=C(NCCc1ccccc1)c1ccc(CSc2nc3ccncc3n2Cc2ccc(F)cc2)cc1 | i
CCCCc1[nH]nc2c1C1(C(=O)Nc3ccc(F)cc31)C(C#N)=C(N)O2 (stereo not given) | i
CCCCc1cn(CC2CCN(C(=O)c3ccsc3)CC2)nn1 | i
O=C(Cc1cccc(C(F)(F)F)c1)NCCc1cccnc1 | i
Cc1cccn2c(=O)c(C(=O)NCc3ccc(F)cc3)c(O)nc12 | i
O=C(NCCN1CCOC1=O)c1cc(COc2ccccc2F)[nH]n1 | i
COCC1CN(C(C)=O)CC12CCN(Cc1ccc(Cl)cc1F)CC2 (stereo not given) | i
CN1CCN(c2ccc(NC(=O)c3cccc(F)c3)nc2)CC1 | i
CC(Cc1ccncc1)Nc1nccc(-c2cnn(-c3ccccc3F)c2)n1 (stereo not given) | 28.2µM*
Cc1ccsc1C(=O)N1CCSCC1 | i
Cc1cccc(C(=O)Nc2ccccc2C(=O)NCc2ccccc2)n1 | i
COc1ccc(C(=O)N2CCCN(C(=O)OC(C)(C)C)CC2)cc1OC | i
CCc1cccc(NC(=O)Cn2c(C)ccc(NS(=O)(=O)c3ccc(C)cc3)c2=O)c1 | i
COc1cc(OC)cc(-c2onc(C)c2C(=O)NCc2cccc(C)c2)c1 | i
COc1ccccc1CNC(=O)c1nc(COc2c(C)occc2=O)no1 | i
CCCCc1nn2cc(-c3ccc(C)cc3)nc2s1 | i
O=C1CCN(C(=O)c2ccco2)CCCCCCN1 | i
O=C(/C=C/Nc1ccc(Br)cc1F)c1ccc(OC(F)F)cc1 | i
Cc1nn2c(c1-c1ccccc1Oc1ccccc1)N(C(=O)Cc1ccc(O)cc1)CCC2 | i
CCCOc1nccnc1NC1CCN(C(=O)c2cccnc2)CC1 | 28.2µM*
C#CCNC(=O)c1cccc(C(N)=O)c1 | i
O=C(O)c1cc2c(s1)CN(C1CCCC1)C2 | i
CC(=O)Nc1cccc(C(C)NC(=O)NC(C)c2cccc(F)c2)c1 (stereo not given) | i
